Screening results deposited in PubChem BioAssay by National Center for Advancing Translational Sciences (NCATS).
GLP-1R inv ag = acts as inverse agonist at human GLP-1 receptor | AID 624417 | P43220 | Potency, µM (doses to about 38.3 µM), actives largely listed as inhibitors | HEK293 GLP-1R CRE-luciferase, luminescence, 24 h; GLP-1R form is constitutively active | 410,000 compounds, 1.6% hits; note: nearly all actives have a fitted effect of over 55% in size
Target sequence (P43220 whole entry, looked up): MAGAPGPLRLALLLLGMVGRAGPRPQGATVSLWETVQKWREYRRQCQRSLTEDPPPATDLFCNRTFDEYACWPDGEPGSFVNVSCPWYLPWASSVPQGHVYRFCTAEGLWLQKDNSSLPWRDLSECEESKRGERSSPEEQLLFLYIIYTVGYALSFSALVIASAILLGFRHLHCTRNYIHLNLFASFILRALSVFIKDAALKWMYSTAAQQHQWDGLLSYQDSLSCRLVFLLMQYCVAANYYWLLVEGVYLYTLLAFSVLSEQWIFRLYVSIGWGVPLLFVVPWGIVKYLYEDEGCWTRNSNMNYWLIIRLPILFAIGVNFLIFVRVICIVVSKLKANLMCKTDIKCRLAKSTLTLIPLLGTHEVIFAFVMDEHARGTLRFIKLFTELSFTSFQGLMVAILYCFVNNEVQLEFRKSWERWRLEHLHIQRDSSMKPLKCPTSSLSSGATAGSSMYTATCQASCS
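Assay principle: reduced luminescence from a cAMP-responsive reporter in HEK293 cells co-expressing a constitutively active GLP-1R. Conditions: 24 hr compound incubation, 37 deg C, 5% CO2.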
ATXN2 expr inh = inhibitors of ATXN2 expression | HEK-293 ATXN2-luciferase reporter, luminescence, 24 h | Potency, µM (doses to about 57 µM), hits mostly inhibitors | 360,000 compounds, 0.72% hits; note: nearly all actives have a fitted effect of over 55% in size
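ATXN2-luciferase reporter cells (luciferase flanked by upstream and downstream ATXN2 gene portions) were treated 24 h at 37 °C with compounds at up to 57 uM. SteadyGlo luminescence gave expression; GF-AFC fluorescence gave viability.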
HepG2 viability = HepG2 cytotoxicity, counter-screen for TGF-b inhibitors. HepG2 CAGA-GFP viability, ATP luminescence, 18 h. Potency, µM (doses to about 46.1 µM), hits mostly cytotoxic. 410,000 compounds, 0.76% hits
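HepG2 CAGA-GFP cells (1000/well, DMEM with 1% FBS) received compound, then TGF-beta at 500 pg/mL final, and were incubated 18 hours at 37 degrees C. Viability was read by CellTiter-Glo luminescence. Media-only wells were set as complete cell-killing and DMSO as no toxicity.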
TGFb inhibitor = blocks TGF-b signaling; HepG2 CAGA-GFP TGF-b/SMAD3 reporter, GFP fluorescence, 18 h; TGF-beta stimulated, 500 pg/mL final; Potency, µM (doses to about 46.1 µM), usual class: inhibitors; AID 588855; 410,000 compounds, 1.2% hits; note: nearly all actives have a fitted effect of over 65% in size
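HEPG2 CAGA-GFP, 1000 cells/well; 2 h settle, 37 C; cpd via pin tool; TGF-b 500 pg/mL final; 18 h, 37 C; GFP imaging ex488/em500-530; %Activity normalised to -TGF-b and +DMSO controls; CRC fit, curve class.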
GLP1R ag = activates the human GLP-1 receptor | HEK293 GLP-1R CRE-luciferase, luminescence, 4-6 h; cells express a hypersensitive GLP-1R form | P43220 | Potency, µM (titrated, usually from 45.6 µM), most hits filed as activators | 380,000 compounds, 0.007% hits | AID 624172
ATXN viability = reduces viability in counter-screen for ATXN expression inhibitors; S2 cells (HEK-293 line with an ATXN2-luciferase reporter) viability, CellTiter-Fluor protease fluorescence, 24 h; Potency, µM (top dose mostly 56.7 µM), hits mostly cytotoxic; 400,000 compounds, 0.49% hits; AID 651635; note: nearly all actives have a fitted effect of over 40% in size
Hits are given with their value; i = inactive; ? = inconclusive; nt = not tested or not shown; ! = not confirmed by another sample; [ ] = another dose, or the depositor's remark. A selection: hits, their analogues and other compounds. The true share with any hit is near 3.7%. Calls come from the whole dose curve; as a rule, active = well fitted curve in the direction sought with a large enough effect; inconclusive = small, poorly fitted or top-dose-only effect, or another doubt; inactive = no such curve, though single readings can be large; an effect the other way counts as inactive or inconclusive.

SMILES | GLP-1R inv ag | ATXN2 expr inh | HepG2 viability | TGFb inhibitor | GLP1R ag | ATXN viability
CCCCCCC(N)CC(=O)O (configuration not stated) | i | i | i | i | i | i
COC(=O)c1ccc(CN2CCN(Cc3ccccc3)CC2)cc1 | i | i | i | i | i | i
CCc1ccc(N2C(=O)NC(=O)/C(=C\C=C\c3ccco3)C2=O)cc1 | ? | nt | i | ? | i | 10µM
O=C(Nc1ccccn1)NC12CC3CC(CC(C3)C1)C2 | 1.41µM | i | i | i | i | i
CC[C@H]1[C@@H]2C[C@H]3[C@@H]4N(C)c5ccccc5[C@]45C[C@@H](C2[C@H]5O)N3[C@@H]1O (some centres not stated) | nt | nt | nt | nt | nt | i
CN(C)C(=O)C(CCN1CCC(O)(c2ccc(Cl)cc2)CC1)(c1ccccc1)c1ccccc1 | ? | 27µM! | i | i | nt | ?
O=C(NCCSc1c(-c2ccccc2)[nH]c2ccccc12)c1ccc(S(=O)(=O)N2CCOCC2)cc1 | ? | i | i | ? | nt | ?
Cc1c(C=O)c2ccccc2n1Cc1cccc(F)c1 | i | i | i | 1.8µM | i | i
N#CC1c2ccccc2-n2nncc2CN1Cc1cc(Cl)cc(Cl)c1 (configuration not stated) | 1.3µM | 4.5µM | 10µM | ? | i | 3.5µM
c1ccc2c(c1)CC1CNCc3cccc(c31)S2 (configuration not stated) | i | i | i | i | i | i
O=C(NCc1c(-n2cccc2)sc2c1CCCC2)Nc1cccc(C(F)(F)F)c1 | ? | i | i | i | nt | i
COc1ccccc1Cc1c(-c2ccc(F)cc2)nc2cc(C)c(Br)c(C)n12 | ? | i | nt | nt | i | i
Clc1ccc(CCC(Cn2ccnc2)Sc2c(Cl)cccc2Cl)cc1 (configuration not stated) | ? | ? | 13µM | ? | i | ?
CCN1CCN(C(=O)Cc2ccc(Nc3ncc(F)c(Nc4ccc(C(=O)Nc5ccccc5Cl)cc4)n3)cc2)CC1 | nt | 24µM | nt | nt | nt | nt
C[C@H]1C[C@H](C)C(=O)[C@@H]([C@H](O)CC2CC(=O)NC(=O)C2)C1 | nt | nt | nt | nt | i | nt
CCOC(=O)c1cnc(N2CC2)nc1N | i | 16µM | i | i | i | 28µM
Cc1ccc(NC(=O)Cn2c(=O)oc3cc(S(=O)(=O)N4CCCCC4)ccc32)c(Cl)c1 | i | i | i | ? | nt | ?
C[C@]12CC[C@H]3[C@@H](CC[C@]4(O)C[C@@H](O)CC[C@]34C=O)[C@@]1(O)CC[C@@H]2C1=CC(=O)OC1 | 1µM | 0.32µM | i | 7.1µM | i | ?
COc1ccc(-n2nnnc2C(c2cccc(OC)c2OC)N2CCC(n3c(=O)[nH]c4ccccc43)CC2)cc1 (configuration not stated) | ? | i | i | ? | i | ?
COc1ccc(-c2noc(=O)n2Cc2cc(C)ccc2C)cc1 | 11µM | i | i | i | i | i
Fc1ccc([C@@H]2CCNC[C@H]2COc2ccc3c(c2)OCO3)cc1 | 8.9µM | 32µM! | 11µM! | ? | i | 28µM
COC(=O)C(C)Oc1ccc(Cc2ncc(C(F)(F)F)cc2Cl)cc1 (configuration not stated) | i | nt | i | i | i | ?
C#CCOCCOCCOCCNc1nc(N2CCN(C(=O)CCCCCCCCCCNC(=O)[C@H]([C@@H](C)CC)n3cc(CCCCN=C(N)N)nn3)CC2)nc(N2CCN(C(=O)CCCCCCCCCCNC(=O)[C@H](CO)n3cc(CCCCCN)nn3)CC2)n1 | i | 28µM | i | ? | i | 16µM
C=C1C[C@H]2[C@H]3CCC(=O)[C@@]3(C)CC[C@@H]2[C@@]2(C)C=CC(=O)C=C12 | nt | i | nt | nt | nt | nt
O=C(CN1CCNCC1)N1CCOCC1 | i | i | i | i | i | i
SMILES | GLP-1R inv ag | ATXN2 expr inh | HepG2 viability | TGFb inhibitor | GLP1R ag | ATXN viability
C[C@]12CC[C@H](O)CC1=CC[C@H]1[C@H]3CCC(=O)[C@@]3(C)CC[C@@H]12 | nt | i | nt | nt | nt | nt
CC12CCC3C(CCC4(O)CC(O)CCC34C=O)C1(O)CCC2C1=CC(=O)OC1 (configuration not stated) | ? | 1.8µM | i | ? | i | ?
OCCN1CCN(CCCN2c3ccccc3Sc3ccc(C(F)(F)F)cc32)CC1 | ? | 28.2µM! | i | ? | i | ?
N#CC(C(=O)C12CC3CC(CC(C3)C1)C2)c1nc2ccccc2[nH]1 (configuration not stated) | 1.1µM | i | i | i | i | i
CCOC(=O)c1ccc(N2C(=O)c3n[nH]c(-c4cccs4)c3C2c2ccc(OC)cc2OC)cc1 (configuration not stated) | i | i | i | 5µM | i | i
Cc1ccc(C(=O)n2c(N)nc3ccccc32)cc1 | ? | 2.8µM | i | i | i | i
CN(C)c1ccc(CN2CCc3nc(N4CCN(c5ccccn5)CC4)ncc3C2)cc1 | ? | 28µM | i | 8.9µM | nt | ?
C[C@]12CCC3C(CCC4=CC(O)CC[C@@]43/C=N/O)C1(O)CCC2C1=CC(=O)OC1 (some centres not stated) | ? | ? | i | 7.9µM | i | i
COc1cccc(NC(=O)C(Cc2ccccc2)NS(=O)(=O)c2ccc3c(c2)oc(=O)n3C)c1 (configuration not stated) | i | i | i | ? | nt | i
C1=C2CCCN[C@H]2[C@@H]2C[C@H]1[C@@H]1CCCCN1C2 | nt | i | nt | nt | nt | nt
COC(=O)C1=C(c2ccc(Cl)c(C(F)(F)F)c2)C[C@@H]2CC[C@H]1N2C(=O)N1CCC(O)(c2ccc(Cl)cc2)CC1 | 8.91µM | ? | i | 14.1µM | i | ?
C[C@]12CC[C@H]3[C@@H](CCC4=CC(=O)CC[C@@]43C)[C@H]1CC[C@H]2OC(=O)CCC1CCCC1 | nt | i | nt | nt | nt | nt
Cc1cc(C)cc(N2C(=O)NC(=O)/C(=C\C=C\c3ccco3)C2=O)c1 | ? | ? | i | ? | i | ?
CC(=O)c1c(O)cc2c3c1OC(C)(C)C1CCC(C)(CC31)O2 (configuration not stated) | ? | nt | i | i | i | i
O=c1c2ccccc2nc(/C=C\c2ccccc2F)n1-c1ccc(O)cc1 | i | nt | i | i | nt | nt
CCCCN(Cc1ccccc1)C1CCN(CCc2ccccc2)CC1 | 10µM | i | i | ? | i | ?
Cc1ccc(Cl)cc1N1CCN(C(=O)C2CCN(Cc3nc(-c4ccc(Cl)cc4)oc3C)CC2)CC1 | i | i | i | ? | nt | i
CNC(C)CC1CCCCC1 (configuration not stated) | nt | nt | nt | nt | i | i
CC(C)(C)CC(C)(C)c1ccc(O)cc1 | nt | ? | nt | nt | i | 35µM!
Cc1ccc(N2C(=O)NC(=O)/C(=C/C=C/c3ccco3)C2=O)cc1 | ? | ? | i | 11µM | i | ?
Cc1nc2ccccc2c(=O)n1-c1ccccc1Cl | nt | i | nt | nt | i | ?
